Columns and labels:
Assay in all cases: DAPPL (digital affinity profiling via proximity ligation, sequencing); 10 mM Tris-HCl pH 7.5, 50 mM NaCl, 1 mM DTT, 4% glycerol, room temperature, 30 min; GST-TFs on glutathione beads, 16-mer random dsDNA library, 0.1% formaldehyde crosslink after washing; high values mean tight binding
FLI1 = target: T1, FLI1 (Homo sapiens, UniProt Q01543 1-452); settings: protein: recombinant; tags: N-terminal GST; dsDNA, one strand shown
T1 sequence: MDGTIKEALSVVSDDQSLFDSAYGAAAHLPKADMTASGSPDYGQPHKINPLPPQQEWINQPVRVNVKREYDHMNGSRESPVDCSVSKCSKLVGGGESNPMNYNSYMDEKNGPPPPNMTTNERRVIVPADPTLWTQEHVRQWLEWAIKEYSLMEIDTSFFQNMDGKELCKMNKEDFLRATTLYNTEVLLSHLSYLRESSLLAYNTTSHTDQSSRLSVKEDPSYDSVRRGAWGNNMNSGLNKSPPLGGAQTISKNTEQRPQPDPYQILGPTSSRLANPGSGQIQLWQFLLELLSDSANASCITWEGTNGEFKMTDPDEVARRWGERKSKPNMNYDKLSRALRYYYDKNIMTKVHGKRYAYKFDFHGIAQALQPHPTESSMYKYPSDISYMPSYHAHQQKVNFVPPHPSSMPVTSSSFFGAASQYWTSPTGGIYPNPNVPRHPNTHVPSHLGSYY
Summary of the method: (§1)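 Binding signal is given per hexamer as its read frequency for a factor divided by its frequency in the tag-only sample. GST-fused human transcription factors were expressed in yeast, captured on glutathione beads, barcoded with DNA and pooled with that sample, then incubated with 200 nmole of a 16-mer random double-stranded DNA library in Tris/NaCl/DTT/glycerol buffer for 30 min at room temperature. The pools were then washed, crosslinked, proximity-ligated, amplified by PCR and sequenced on an Illumina NextSeq500.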

ELK1 = target: T2, ELK1 (Homo sapiens, UniProt P19419 1-428); settings: protein: recombinant; tags: N-terminal GST; dsDNA, one strand shown
T2 sequence: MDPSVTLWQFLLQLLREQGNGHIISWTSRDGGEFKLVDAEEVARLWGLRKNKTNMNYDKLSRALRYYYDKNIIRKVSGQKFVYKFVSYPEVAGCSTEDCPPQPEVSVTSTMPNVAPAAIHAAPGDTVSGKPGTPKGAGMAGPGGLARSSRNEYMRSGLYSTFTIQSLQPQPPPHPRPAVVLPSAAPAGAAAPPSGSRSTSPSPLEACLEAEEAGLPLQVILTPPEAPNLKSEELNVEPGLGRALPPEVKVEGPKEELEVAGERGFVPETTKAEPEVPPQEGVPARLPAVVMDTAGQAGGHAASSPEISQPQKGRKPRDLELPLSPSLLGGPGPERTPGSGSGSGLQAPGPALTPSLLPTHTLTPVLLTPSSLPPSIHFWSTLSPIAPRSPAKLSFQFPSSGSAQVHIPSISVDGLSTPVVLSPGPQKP
Summary of the method: as §1

GABPA = target: T3, GABPA (Homo sapiens, UniProt Q06546 1-454); settings: protein: recombinant; tags: N-terminal GST; dsDNA, one strand shown
T3 sequence: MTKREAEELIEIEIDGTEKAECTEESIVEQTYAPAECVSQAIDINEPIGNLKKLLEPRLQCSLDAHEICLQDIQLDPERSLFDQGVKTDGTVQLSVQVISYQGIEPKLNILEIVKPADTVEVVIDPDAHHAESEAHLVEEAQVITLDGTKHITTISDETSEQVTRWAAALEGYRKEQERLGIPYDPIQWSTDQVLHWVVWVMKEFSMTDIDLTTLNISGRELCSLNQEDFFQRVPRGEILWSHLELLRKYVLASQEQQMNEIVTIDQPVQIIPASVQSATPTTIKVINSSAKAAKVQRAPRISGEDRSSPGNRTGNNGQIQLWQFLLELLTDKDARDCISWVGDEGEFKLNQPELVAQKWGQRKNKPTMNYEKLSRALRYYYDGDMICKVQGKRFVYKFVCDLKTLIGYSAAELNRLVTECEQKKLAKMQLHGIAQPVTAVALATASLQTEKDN
Summary of the method: as §1

ERG = target: T4, ERG (Homo sapiens, UniProt P11308 1-479); settings: protein: recombinant; tags: N-terminal GST; dsDNA, one strand shown
T4 sequence: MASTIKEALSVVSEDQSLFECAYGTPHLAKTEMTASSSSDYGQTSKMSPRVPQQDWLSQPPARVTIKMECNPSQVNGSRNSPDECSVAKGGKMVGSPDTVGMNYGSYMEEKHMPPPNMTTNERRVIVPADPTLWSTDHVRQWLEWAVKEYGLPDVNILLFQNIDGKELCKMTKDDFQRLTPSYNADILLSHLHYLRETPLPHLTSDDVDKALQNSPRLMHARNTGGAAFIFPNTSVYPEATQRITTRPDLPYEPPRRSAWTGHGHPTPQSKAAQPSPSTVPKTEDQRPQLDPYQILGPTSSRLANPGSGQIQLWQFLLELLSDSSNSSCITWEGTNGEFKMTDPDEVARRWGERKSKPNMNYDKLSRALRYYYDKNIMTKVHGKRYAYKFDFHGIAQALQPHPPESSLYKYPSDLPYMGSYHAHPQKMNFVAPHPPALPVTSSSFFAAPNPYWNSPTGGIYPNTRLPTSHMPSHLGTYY
Summary of the method: as §1

ELF1 = ELF1 (Homo sapiens, UniProt P32519 1-619); settings: protein: recombinant; tags: N-terminal GST; dsDNA, one strand shown
Sequence of ELF1 (P32519 whole entry): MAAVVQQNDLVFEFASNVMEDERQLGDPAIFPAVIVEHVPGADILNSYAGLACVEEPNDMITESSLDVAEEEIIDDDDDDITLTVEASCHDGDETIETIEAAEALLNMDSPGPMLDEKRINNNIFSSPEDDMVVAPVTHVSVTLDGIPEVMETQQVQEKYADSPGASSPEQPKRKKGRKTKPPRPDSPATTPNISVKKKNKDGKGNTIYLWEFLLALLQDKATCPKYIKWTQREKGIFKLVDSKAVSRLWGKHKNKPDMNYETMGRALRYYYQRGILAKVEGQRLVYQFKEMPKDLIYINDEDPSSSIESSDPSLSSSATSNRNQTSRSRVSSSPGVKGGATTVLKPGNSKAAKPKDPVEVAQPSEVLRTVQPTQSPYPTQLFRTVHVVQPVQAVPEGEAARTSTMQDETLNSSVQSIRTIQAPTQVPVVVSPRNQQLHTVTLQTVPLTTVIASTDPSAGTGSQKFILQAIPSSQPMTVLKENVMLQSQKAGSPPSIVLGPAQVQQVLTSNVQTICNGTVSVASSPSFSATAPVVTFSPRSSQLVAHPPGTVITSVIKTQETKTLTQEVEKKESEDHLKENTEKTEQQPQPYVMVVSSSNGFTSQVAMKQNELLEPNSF
Summary of the method: as §1

EHF = target: T5, EHF (Homo sapiens, UniProt Q9NZC4 1-300); settings: protein: recombinant; tags: N-terminal GST; dsDNA, one strand shown
T5 sequence: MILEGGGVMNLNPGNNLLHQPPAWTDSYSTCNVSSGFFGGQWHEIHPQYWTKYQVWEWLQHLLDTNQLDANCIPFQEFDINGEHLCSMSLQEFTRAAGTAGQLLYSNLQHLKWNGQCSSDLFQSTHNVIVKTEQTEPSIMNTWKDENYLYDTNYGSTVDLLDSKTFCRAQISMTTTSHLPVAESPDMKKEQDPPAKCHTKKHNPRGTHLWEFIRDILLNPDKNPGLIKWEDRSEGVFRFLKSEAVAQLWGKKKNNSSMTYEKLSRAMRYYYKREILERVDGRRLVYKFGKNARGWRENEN
Summary of the method: as §1

SPI1 = SPI1 (Homo sapiens, UniProt P17947 1-270); settings: protein: recombinant; tags: N-terminal GST; dsDNA, one strand shown
Summary of the method: as §1

SPIB = SPIB (Homo sapiens, UniProt Q01892 1-262); settings: protein: recombinant; tags: N-terminal GST; dsDNA, one strand shown
Sequence of SPIB (Q01892 whole entry): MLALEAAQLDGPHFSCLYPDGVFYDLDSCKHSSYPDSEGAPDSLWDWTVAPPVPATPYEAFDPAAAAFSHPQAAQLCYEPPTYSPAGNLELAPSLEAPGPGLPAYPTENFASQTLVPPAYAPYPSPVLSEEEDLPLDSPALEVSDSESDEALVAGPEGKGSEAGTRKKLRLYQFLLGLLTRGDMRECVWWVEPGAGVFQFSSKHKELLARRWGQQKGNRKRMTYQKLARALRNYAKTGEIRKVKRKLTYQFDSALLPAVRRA
Summary of the method: as §1

ELK3 = target: T6, ELK3 (Homo sapiens, UniProt P41970 1-407); settings: protein: recombinant; tags: N-terminal GST; dsDNA, one strand shown
T6 sequence: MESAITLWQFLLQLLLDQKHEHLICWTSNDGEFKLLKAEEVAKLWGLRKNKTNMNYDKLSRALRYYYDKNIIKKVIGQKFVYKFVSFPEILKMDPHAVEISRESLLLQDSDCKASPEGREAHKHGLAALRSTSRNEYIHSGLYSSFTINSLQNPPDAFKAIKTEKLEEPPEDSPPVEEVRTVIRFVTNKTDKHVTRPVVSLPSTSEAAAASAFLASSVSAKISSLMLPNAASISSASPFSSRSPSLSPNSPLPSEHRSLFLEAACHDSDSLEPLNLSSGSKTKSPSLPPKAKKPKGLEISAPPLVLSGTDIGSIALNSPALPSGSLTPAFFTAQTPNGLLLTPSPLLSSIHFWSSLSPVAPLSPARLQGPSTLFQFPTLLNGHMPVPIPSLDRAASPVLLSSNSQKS
Summary of the method: as §1

FEV = target: T7, FEV (Homo sapiens, UniProt Q99581 1-238); settings: protein: recombinant; tags: N-terminal GST; dsDNA, one strand shown
T7 sequence: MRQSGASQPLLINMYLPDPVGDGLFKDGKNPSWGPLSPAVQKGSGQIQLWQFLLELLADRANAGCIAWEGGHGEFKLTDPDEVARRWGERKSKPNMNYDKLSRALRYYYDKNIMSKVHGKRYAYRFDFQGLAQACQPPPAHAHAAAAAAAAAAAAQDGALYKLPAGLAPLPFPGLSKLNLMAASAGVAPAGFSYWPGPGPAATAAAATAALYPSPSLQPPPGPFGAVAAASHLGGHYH
Summary of the method: as §1

ETV5 = ETV5 (Homo sapiens, UniProt P41161 1-510); settings: protein: recombinant; tags: N-terminal GST; dsDNA, one strand shown
Sequence of ETV5 (P41161 whole entry): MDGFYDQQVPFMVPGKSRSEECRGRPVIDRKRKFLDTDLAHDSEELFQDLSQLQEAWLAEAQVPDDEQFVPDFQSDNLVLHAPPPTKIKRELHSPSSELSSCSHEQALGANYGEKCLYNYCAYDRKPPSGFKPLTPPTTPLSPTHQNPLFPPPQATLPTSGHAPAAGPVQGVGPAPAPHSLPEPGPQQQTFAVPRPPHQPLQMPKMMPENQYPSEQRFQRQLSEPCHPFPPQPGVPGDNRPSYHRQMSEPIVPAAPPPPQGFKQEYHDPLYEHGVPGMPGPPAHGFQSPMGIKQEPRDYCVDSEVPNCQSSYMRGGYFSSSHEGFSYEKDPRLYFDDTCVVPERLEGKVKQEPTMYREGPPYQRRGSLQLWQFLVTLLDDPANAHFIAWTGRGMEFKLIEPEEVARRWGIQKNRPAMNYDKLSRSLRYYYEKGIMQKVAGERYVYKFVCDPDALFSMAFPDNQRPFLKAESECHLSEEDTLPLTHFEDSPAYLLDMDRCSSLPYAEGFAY
Summary of the method: as §1

HSF1 = HSF1 (Homo sapiens, UniProt Q00613 1-529); settings: protein: recombinant; tags: N-terminal GST; chain copies: 3; dsDNA, one strand shown
Sequence of HSF1 (Q00613 whole entry): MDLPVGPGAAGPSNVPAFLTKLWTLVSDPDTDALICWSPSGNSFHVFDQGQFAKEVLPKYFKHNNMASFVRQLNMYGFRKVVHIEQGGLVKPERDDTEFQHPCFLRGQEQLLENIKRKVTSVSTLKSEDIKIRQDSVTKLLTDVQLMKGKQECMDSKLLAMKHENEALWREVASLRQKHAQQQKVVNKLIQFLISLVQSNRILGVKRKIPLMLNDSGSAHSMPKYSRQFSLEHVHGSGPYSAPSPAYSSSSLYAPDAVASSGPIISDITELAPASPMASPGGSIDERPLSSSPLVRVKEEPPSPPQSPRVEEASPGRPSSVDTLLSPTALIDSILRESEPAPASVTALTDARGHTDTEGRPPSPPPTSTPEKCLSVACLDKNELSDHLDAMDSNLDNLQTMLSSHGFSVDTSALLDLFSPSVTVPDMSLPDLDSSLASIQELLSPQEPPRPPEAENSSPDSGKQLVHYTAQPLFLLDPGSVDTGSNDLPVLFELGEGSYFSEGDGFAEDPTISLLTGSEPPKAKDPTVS
Summary of the method: as §1

SPIC = target: T8, SPIC (Homo sapiens, UniProt Q8N5J4 1-248); settings: protein: recombinant; tags: N-terminal GST; dsDNA, one strand shown
T8 sequence: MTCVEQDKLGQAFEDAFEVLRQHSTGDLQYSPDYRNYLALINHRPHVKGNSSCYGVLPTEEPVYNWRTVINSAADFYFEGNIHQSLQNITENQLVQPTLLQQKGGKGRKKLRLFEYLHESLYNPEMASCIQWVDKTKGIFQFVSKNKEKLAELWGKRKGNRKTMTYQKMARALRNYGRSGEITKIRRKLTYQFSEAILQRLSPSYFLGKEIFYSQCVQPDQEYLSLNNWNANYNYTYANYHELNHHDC
Summary of the method: as §1

ELF4 = ELF4 (Homo sapiens, UniProt Q99607 1-663); settings: protein: recombinant; tags: N-terminal GST; dsDNA, one strand shown
Sequence of ELF4 (Q99607 whole entry): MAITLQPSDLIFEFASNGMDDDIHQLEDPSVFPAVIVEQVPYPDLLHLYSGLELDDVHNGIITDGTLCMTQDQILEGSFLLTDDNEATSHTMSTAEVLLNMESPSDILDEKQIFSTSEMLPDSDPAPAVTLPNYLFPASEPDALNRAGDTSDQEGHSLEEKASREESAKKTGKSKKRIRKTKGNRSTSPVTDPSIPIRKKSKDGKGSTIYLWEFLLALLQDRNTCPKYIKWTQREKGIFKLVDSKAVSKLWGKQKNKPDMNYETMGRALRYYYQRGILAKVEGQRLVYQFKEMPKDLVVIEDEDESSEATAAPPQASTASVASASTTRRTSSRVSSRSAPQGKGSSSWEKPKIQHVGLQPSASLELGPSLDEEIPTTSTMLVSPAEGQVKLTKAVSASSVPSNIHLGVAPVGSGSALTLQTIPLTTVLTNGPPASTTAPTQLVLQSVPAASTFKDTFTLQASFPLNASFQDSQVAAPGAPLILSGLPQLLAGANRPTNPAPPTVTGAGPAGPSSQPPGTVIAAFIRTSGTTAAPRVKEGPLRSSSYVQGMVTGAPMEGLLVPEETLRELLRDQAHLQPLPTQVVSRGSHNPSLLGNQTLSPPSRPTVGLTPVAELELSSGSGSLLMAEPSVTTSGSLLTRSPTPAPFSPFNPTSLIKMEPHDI
Summary of the method: as §1

ELK4 = target: T9, ELK4 (Homo sapiens, UniProt P28324-2 1-405); settings: protein: recombinant; tags: N-terminal GST; dsDNA, one strand shown
T9 sequence: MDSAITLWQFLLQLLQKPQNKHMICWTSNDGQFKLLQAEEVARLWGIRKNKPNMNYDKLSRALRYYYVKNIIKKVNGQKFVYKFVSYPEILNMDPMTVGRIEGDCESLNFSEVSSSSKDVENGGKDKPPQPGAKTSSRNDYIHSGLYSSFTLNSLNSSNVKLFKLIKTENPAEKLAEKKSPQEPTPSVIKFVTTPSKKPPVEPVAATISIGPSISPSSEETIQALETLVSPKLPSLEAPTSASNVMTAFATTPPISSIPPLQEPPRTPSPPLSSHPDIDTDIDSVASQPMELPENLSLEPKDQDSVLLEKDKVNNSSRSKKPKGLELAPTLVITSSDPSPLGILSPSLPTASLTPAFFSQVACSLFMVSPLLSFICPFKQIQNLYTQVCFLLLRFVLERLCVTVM
Summary of the method: as §1

ETV2 = target: T10, ETV2 (Homo sapiens, UniProt O00321 1-342); settings: protein: recombinant; tags: N-terminal GST; dsDNA, one strand shown
T10 sequence: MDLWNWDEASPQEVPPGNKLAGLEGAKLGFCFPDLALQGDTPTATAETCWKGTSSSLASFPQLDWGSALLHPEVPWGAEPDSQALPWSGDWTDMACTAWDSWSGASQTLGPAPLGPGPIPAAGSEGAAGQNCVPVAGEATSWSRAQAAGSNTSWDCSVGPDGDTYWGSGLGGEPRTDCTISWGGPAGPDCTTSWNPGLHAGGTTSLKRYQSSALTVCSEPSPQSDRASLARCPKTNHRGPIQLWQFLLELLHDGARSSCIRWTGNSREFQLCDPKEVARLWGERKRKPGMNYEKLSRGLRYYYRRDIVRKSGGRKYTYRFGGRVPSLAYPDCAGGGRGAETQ
Summary of the method: as §1

ELF3 = target: T11, ELF3 (Homo sapiens, UniProt P78545 1-371); settings: protein: recombinant; tags: N-terminal GST; dsDNA, one strand shown
T11 sequence: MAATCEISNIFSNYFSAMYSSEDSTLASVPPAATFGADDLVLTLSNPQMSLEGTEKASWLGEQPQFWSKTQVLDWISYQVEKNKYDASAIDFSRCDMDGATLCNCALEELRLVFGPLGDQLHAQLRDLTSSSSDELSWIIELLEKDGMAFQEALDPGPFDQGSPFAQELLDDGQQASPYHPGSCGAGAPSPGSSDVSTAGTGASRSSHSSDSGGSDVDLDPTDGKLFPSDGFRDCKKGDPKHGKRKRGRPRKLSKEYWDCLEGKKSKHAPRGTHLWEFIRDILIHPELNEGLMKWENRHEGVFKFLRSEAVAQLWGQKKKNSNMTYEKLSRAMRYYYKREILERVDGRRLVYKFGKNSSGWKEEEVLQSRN
Summary of the method: as §1

CRX = CRX (Homo sapiens, UniProt O43186 1-299); settings: protein: recombinant; tags: N-terminal GST; dsDNA, one strand shown
Sequence of CRX (O43186 whole entry): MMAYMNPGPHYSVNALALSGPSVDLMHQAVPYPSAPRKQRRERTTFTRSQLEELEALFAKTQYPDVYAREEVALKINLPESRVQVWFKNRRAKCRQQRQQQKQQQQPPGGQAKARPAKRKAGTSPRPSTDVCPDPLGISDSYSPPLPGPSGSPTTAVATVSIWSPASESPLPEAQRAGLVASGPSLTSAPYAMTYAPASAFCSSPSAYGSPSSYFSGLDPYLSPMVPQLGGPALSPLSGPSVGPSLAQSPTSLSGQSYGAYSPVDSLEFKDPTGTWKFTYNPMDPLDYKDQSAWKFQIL
Summary of the method: as §1

ETV1 = ETV1 (Homo sapiens, UniProt P50549 1-477); settings: protein: recombinant; tags: N-terminal GST; dsDNA, one strand shown
Sequence of ETV1 (P50549 whole entry): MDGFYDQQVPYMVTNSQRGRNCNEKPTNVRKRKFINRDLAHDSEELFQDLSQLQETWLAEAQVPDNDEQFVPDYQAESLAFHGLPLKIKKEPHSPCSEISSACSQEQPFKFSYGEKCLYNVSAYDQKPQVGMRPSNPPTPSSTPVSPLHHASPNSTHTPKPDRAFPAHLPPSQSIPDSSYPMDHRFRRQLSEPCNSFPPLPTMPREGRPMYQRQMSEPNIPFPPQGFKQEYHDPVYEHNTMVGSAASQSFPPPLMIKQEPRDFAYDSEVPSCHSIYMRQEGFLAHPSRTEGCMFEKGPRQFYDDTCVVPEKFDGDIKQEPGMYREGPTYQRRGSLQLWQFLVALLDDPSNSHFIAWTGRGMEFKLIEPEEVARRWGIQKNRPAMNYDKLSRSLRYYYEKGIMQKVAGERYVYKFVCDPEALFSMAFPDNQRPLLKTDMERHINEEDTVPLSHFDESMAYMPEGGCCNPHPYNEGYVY
Summary of the method: as §1

ATAGTA
binding signal (FLI1): 1.12 fold enrichment (6-mer frequency, TF over GST control) | binding signal (ELK1): 1.18 fold enrichment (6-mer frequency, TF over GST control) | binding signal (GABPA): 1.19 fold enrichment (6-mer frequency, TF over GST control) | binding signal (ERG): 1.15 fold enrichment (6-mer frequency, TF over GST control) | binding signal (ELF1): 1.19 fold enrichment (6-mer frequency, TF over GST control) | binding signal (EHF): 1.22 fold enrichment (6-mer frequency, TF over GST control) | binding signal (SPI1): 1.06 fold enrichment (6-mer frequency, TF over GST control) | binding signal (SPIB): 1.13 fold enrichment (6-mer frequency, TF over GST control) | binding signal (ELK3): 1.12 fold enrichment (6-mer frequency, TF over GST control) | binding signal (FEV): 1.16 fold enrichment (6-mer frequency, TF over GST control) | binding signal (ETV5): 1.18 fold enrichment (6-mer frequency, TF over GST control) | binding signal (HSF1): 1.16 fold enrichment (6-mer frequency, TF over GST control) | binding signal (SPIC): 1.29 fold enrichment (6-mer frequency, TF over GST control) | binding signal (ELF4): 1.16 fold enrichment (6-mer frequency, TF over GST control) | binding signal (ELK4): 1.24 fold enrichment (6-mer frequency, TF over GST control) | binding signal (ETV2): 1.34 fold enrichment (6-mer frequency, TF over GST control) | binding signal (ELF3): 1.2 fold enrichment (6-mer frequency, TF over GST control) | binding signal (CRX): 1.24 fold enrichment (6-mer frequency, TF over GST control) | binding signal (ETV1): 1.13 fold enrichment (6-mer frequency, TF over GST control)

Source: article PMC7862700, “An all-to-all approach to the identification of sequence-specific readers for epigenetic DNA modifications on cytosine”
